Screens deposited in PubChem by University of Kansas High Throughput Screening Laboratory.
Pf apPOL block – Pf-apPOL DNA polymerase inhibition | AID 1794808 | inhibition, % at 10 µM | 0.25% of 210,000 active | Recombinant Pf-apPOL, molecular beacon fluorescence, 1.5 h
mHTT-CaM PPI inh – mHTT-calmodulin interaction abrogation; 3.6% of 190,000 active; AlphaScreen His-mHTT/GST-CaM binding, luminescence; inhibition, % at 15 µM; P42858;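 also: 0% = both proteins with DMSO and 100% = one protein alone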
* = called active by the depositor; i = inactive; . = no result shown; ! = not confirmed by another sample. Compounds with a hit are over-represented: about 3.6% of the library has one in this group of screens. Rule as the data show it: active = inhibition above about 50%; inactive = the rest.

SMILES | Pf apPOL block | mHTT-CaM PPI inh
Cc1nc(N=C(N)NC(=O)COc2ccc(Cl)cc2)nc2ccccc12 | 9 | 9
CC(C)C1C(=O)N(Cc2cn(CC3CCCCC3)nn2)CCS(=O)(=O)N1Cc1ccc(-c2ccncc2)cc1 (centres undefined) | -2 | 54*
O=C(c1ccco1)N1CCN(C2=NN=C(c3cccs3)CS2)CC1 | 50* | 96*
O=C(C1CCN(c2nc3ccc(-c4ccsc4)nc3s2)CC1)N1CCCC1 | -3 | 12
CCOc1ccc(N2COc3ccc(Cl)cc3C2)cc1 | -7 | 81*
CC(=O)N1CCCC(c2ccnc(Nc3cccc(F)c3)n2)C1 (centres undefined) | -2 | 32
COc1ccc(/C=C2\SC(=N)N(c3nccs3)C2=O)cc1 | -1 | 4
Cc1ccc(NC(=O)C2CCc3nc(N4CCN(C(=O)C(C)C)CC4)sc3C2)cc1C (centres undefined) | -7 | 7
COc1ccc(CNc2ccc(SC)cc2)cc1 | 6 | 43
O=C(Nc1nc(-c2cccc([N+](=O)[O-])c2)cs1)c1ccc(S(=O)(=O)N2CCOCC2)cc1 | -6 | 3
COc1ccc(NC(=O)CSC2=NC(=O)CC(C)=N2)cc1 | 76* | -1
CCN(CC)c1ccc(/C=C2\C(=O)c3ccc(C(=O)O)cc3C2=O)cc1 | 1 | 62*
Cc1cc(C(N)=O)c2cccc(Cl)c2n1 | 12 | 14
O=C(Nc1c(-c2ccccc2)nc2ccccn12)c1ccc(Cl)c([N+](=O)[O-])c1 | -2 | 67*
Cc1ccnc(Nc2nc(-c3cccnc3)cs2)c1 | 72*! | 7
Cc1ccc(CNc2nc3ccncc3n(C(C)C)c2=O)cc1C | -4 | 31
CCN(c1ccccc1)S(=O)(=O)c1ccc2c(c1)CC(C)N2C(C)=O (centres undefined) | -4 | 4
Cc1ccc([N+](=O)[O-])cc1NC(=O)c1cccc2c1C(=O)c1ccccc1-2 | -1 | -3
Cc1[nH]c2ccccc2c1CN1CCc2ccccc2C1 | -5 | 62*
COc1ccc(/C=C2\SC(=Nc3cc(C)cc(C)c3)NC2=O)cc1 | -1 | 19
O=[N+]([O-])c1cc(C(F)(F)F)cc([N+](=O)[O-])c1N1CCCCC1 | -2 | 24
COc1ccccc1N1CCN(C(=O)c2ccccc2F)CC1 | -3 | -2
O=c1/c(=C/c2ccccc2)sc2n1CN(c1cccc(Br)c1)CN=2 | -4 | -13
CSc1sc(SC)c(C=O)c1Br | 0 | 0
COc1cc2c(cc1OC)C(C1=NC(C)(C)Cc3ccccc31)=NC(C)(C)C2 | -2 | 13
SMILES | Pf apPOL block | mHTT-CaM PPI inh
Cc1ccc(CN2CCc3ccccc3C2)o1 | -1 | -4
C[C@@H](c1ccccc1)N1C[C@@H](COCc2ccccc2)Oc2cc(N3CC[C@@H](O)C3)ccc2S1(=O)=O | -4 | 56*
CCCc1cc(C2CCCN2C(=O)NCc2ccc(F)cc2)no1 (centres undefined) | -6 | 0
CCOc1ccccc1NC(=O)CN(C)S(=O)(=O)c1ccc2[nH]c3c(c2c1)CCCC3 | -1 | 47
O=C(/C=C/c1cccc([N+](=O)[O-])c1)Nc1ccccn1 | -4 | 2
Cc1cc(OCC(=O)N2N=C3CCCCC3C2(O)C(F)(F)F)ccc1Cl (centres undefined) | 3 | 80*
O=C(O)C=CNNC(=O)c1ccc([N+](=O)[O-])cc1 | 3 | .
COC(=O)c1ccc(NC(=O)CSc2nc(=O)[nH]c3c2CCC3)cc1 | 2 | 3
O=C(Cn1c(-c2ccccc2F)nc2ccccc2c1=O)Nc1ccc(F)cc1 | -5 | -4
Cc1ccc(C=CS(=O)(=O)N2CCN(c3ccc4nncn4n3)CC2)cc1 | -2 | 19
O=[N+]([O-])c1ccc(O)c(C=Nc2ccc(Nc3ccccc3)cc2)c1 | -3 | 19
COc1cc(OC)c(NC(=O)NC2(c3nc(C)no3)CCCCC2)cc1Cl | 2 | -10
O=C(NCc1ccc2c(c1)OCO2)c1ccc(CSCc2c(F)cccc2Cl)o1 | -11 | 23
O=C(CCc1cc2ccccc2[nH]c1=O)N1CCSCC1 | -6 | 100*
C=CCSc1nnc2c(n1)OC(/C=C/c1ccco1)Nc1ccccc1-2 (centres undefined) | -8 | 30
CCCn1c(=O)c(N2CCC(NC(=O)NCc3ccc(F)cc3)CC2)nc2ccccc21 | 1 | 1
c1cc(-c2noc(C3CCCC3)n2)cc(N2CCOCC2)n1 | -1 | -40
COc1cc(C(Nc2cccc(C)n2)c2ccc3ccc(C)nc3c2O)ccc1O (centres undefined) | -79 | 97*
COc1cccc2c1C(=O)c1c(O)c3c(c(O)c1C2=O)CC(O)(C(=O)CO)CC3OC1CC(N)C(O)C(C)O1 (centres undefined) | i | .
OCCNc1nc(NCc2ccc3c(c2)OCO3)nc2c1cnn2-c1ccc(F)cc1 | -8 | 67*
O=C(c1cc2cn(C3CC3)cc2s1)N1CCN(C2CCCCC2)CC1 | 0 | 55*
